In PubChem BioAssay (NCI) one finds growth data, which are given here for eight compounds.

SMILES strings stand for the structures. Compounds without any hit were thinned out: in the full panel of roughly 83,000, 20% have a hit.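 Growth was measured after 48 h exposure to one concentration of compound in 96-well plates. Values under 10 count as active.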 Values without a mark were called inactive. Activity calls are given as the source filed them.

Among the test systems are HCT-15 colon; SNB-75 CNS; SNB-19 CNS; U251 CNS; PC-3 prostate; SK-MEL-5 melanoma; UACC-62 melanoma; LOX IMVI melanoma; SK-MEL-28 melanoma; SK-MEL-2 melanoma; EKVX NSCLC; SN12C renal; UO-31 renal; TK-10 renal; ACHN renal; CAKI-1 renal; CCRF-CEM leukemia; MOLT-4 leukemia; A498 renal; HT29 colon.
What all share (experiment): NCI-60 one-dose screen, 48 h (100 = growth as untreated, 0 = no growth, -100 = all killed)
What all share (conditions): 10 µM unless noted

Consider `Cn1c2ccccc2c2c3c(c4c5ccccc5n(C)c4c21)C(=O)OC3`, for which the growth in the assay with HCT-15 colon was 96.7%; in the assay on SNB-75 CNS, 68.1%; in the assay with SNB-19 CNS it was 92.7%; in the assay with U251 CNS, 104%; in the assay with PC-3 prostate, 90.6%; in the assay on SK-MEL-5 melanoma, 93.5%. Also, the growth was 88.6% with UACC-62 melanoma; 88.2% with LOX IMVI melanoma; 120% in the assay with SK-MEL-28 melanoma; 107% in the assay on SK-MEL-2 melanoma; 88.1% in the assay on EKVX NSCLC; 92.3% in the assay with SN12C renal. The growth in the assay on UO-31 renal was 61%; in the assay on TK-10 renal, 135%; with ACHN renal, 87.3%; in the assay on CAKI-1 renal it was 82.6%; in the assay on CCRF-CEM leukemia, 98.4%; in the assay on MOLT-4 leukemia, 89.7%.

With `COc1ccc(/C=C/c2nc(Nc3ccc(S(=O)(=O)Nc4cc(C)on4)cc3)c3ccccc3n2)cc1`, the growth in the assay with HCT-15 colon was 48.8%; with SNB-75 CNS it was 74.7%; in the assay on SNB-19 CNS, 83.2%; with U251 CNS, 74.5%; with PC-3 prostate, 74.7%; in the assay with SK-MEL-5 melanoma it was 43.5%. For the same compound, the growth was 17.5% in the assay with UACC-62 melanoma; 31.5% with LOX IMVI melanoma; 91.7% in the assay with SK-MEL-28 melanoma; 75.8% with SK-MEL-2 melanoma; 71.6% with EKVX NSCLC; 82.3% with SN12C renal. Besides, the growth with UO-31 renal is 50.3%; with TK-10 renal, 71.5%; with ACHN renal it was 54.2%; in the assay on CAKI-1 renal, 49.4%; in the assay on A498 renal, 1.73% (active); in the assay on CCRF-CEM leukemia it was 49%. Also, the growth in the assay on MOLT-4 leukemia is 70.6%.

`O=C(NCCNc1nccc(-c2c(-c3cccc(F)c3)nc3sccn23)n1)c1ccc(Cl)cc1`: the growth in the assay with HCT-15 colon was 40.1%; in the assay with SNB-75 CNS, 63.5%; in the assay with SNB-19 CNS it was 71.9%; with U251 CNS, 66.1%; in the assay with PC-3 prostate it was 72.5%; with SK-MEL-5 melanoma, 33.6%. The growth was 14.7% with UACC-62 melanoma; 43.4% with LOX IMVI melanoma; 64.9% with SK-MEL-28 melanoma; 62.5% in the assay with SK-MEL-2 melanoma; 63.2% in the assay on EKVX NSCLC; 52.5% with SN12C renal. Also, the growth in the assay on UO-31 renal was 28.1%; in the assay on TK-10 renal it was 75.4%; in the assay with ACHN renal, 34.2%; in the assay with CAKI-1 renal it was 41.5%; in the assay with CCRF-CEM leukemia it was 58.2%; in the assay on MOLT-4 leukemia it was 65.7%.

Take `NS(=O)(=O)c1ccc(CCN2C(=O)C=CC2=O)cc1`: the growth with HCT-15 colon was 99.3%; in the assay with SNB-19 CNS, 107%; in the assay with U251 CNS it was 104%; with PC-3 prostate, 100%; in the assay with SK-MEL-5 melanoma, 104%; in the assay on UACC-62 melanoma, 104%. Moreover, the growth in the assay with LOX IMVI melanoma was 97%; in the assay with SK-MEL-28 melanoma, 107%; with SK-MEL-2 melanoma, 98.2%; in the assay on EKVX NSCLC it was 102%; with SN12C renal, 110%; with UO-31 renal it was 84.5%. Also, the growth is 89.7% with TK-10 renal; 102% in the assay on ACHN renal; 94.8% with CAKI-1 renal; 106% in the assay with A498 renal; 99% with CCRF-CEM leukemia; 97.4% in the assay with MOLT-4 leukemia.

In the case of `CCCCCCNC(=O)Oc1ccc(/C(=C(\C)c2ccccc2)c2ccc(OCCN3CCCCC3)cc2)cc1`, the growth in the assay with HT29 colon is -6.46% (active); with SNB-75 CNS it was 92.5%; with SNB-19 CNS, 74.6%; with U251 CNS it was 50.1%; in the assay with PC-3 prostate it was 47.9%; with SK-MEL-5 melanoma it was 71.2%. Further, the growth in the assay on UACC-62 melanoma was 5.21% (active); with LOX IMVI melanoma it was 53.9%; with SK-MEL-28 melanoma it was 48.8%; in the assay with SK-MEL-2 melanoma, 75.3%; in the assay on EKVX NSCLC it was 77.7%; in the assay on SN12C renal, 71.4%. The growth was 39.4% in the assay on UO-31 renal; 83.3% in the assay on TK-10 renal; 90.2% with ACHN renal; 44.8% with CAKI-1 renal; 60.7% in the assay on CCRF-CEM leukemia; 43.7% with MOLT-4 leukemia.

As to `[O-][n+]1c(Cl)cc(Cl)c2ccccc21`, the growth in the assay on HT29 colon is 122%; with SNB-19 CNS, 102%; with U251 CNS, 92.9%; with PC-3 prostate, 81.2%; in the assay with SK-MEL-5 melanoma it was 109%; with UACC-62 melanoma, 98.9%. Moreover, the growth with SK-MEL-28 melanoma was 104%; in the assay on SK-MEL-2 melanoma, 123%; in the assay with EKVX NSCLC, 76.9%; in the assay with SN12C renal, 101%; with UO-31 renal, 78.5%; in the assay with TK-10 renal, 125%. The growth in the assay with ACHN renal was 99.5%; with CAKI-1 renal it was 92.6%; with A498 renal it was 73.2%; with CCRF-CEM leukemia it was 87.5%; in the assay with MOLT-4 leukemia it was 88.7%.

With `C=C1C(=O)O[C@H]2[C@H]1CC/C(CNS(=O)(=O)c1cccc3ccccc13)=C\CC[C@@]1(C)O[C@@H]21`, the growth in the assay on HT29 colon is -3.2% (active); in the assay with SNB-75 CNS, 66.5%; in the assay on SNB-19 CNS, 67.2%; in the assay with U251 CNS it was 53.1%; in the assay with PC-3 prostate, 45.7%; in the assay on SK-MEL-5 melanoma it was 41.4%. For the same compound, the growth was 29% with UACC-62 melanoma; 14.3% in the assay with LOX IMVI melanoma; 2.74% (active) in the assay on SK-MEL-28 melanoma; 59.4% in the assay with SK-MEL-2 melanoma; 59.4% in the assay on EKVX NSCLC; 11.9% in the assay on SN12C renal. In addition, the growth was 21.9% in the assay on UO-31 renal; 8.61% (active) in the assay with TK-10 renal; 3.67% (active) in the assay on ACHN renal; 34.5% with CAKI-1 renal; 70.9% with A498 renal; 1.32% (active) with CCRF-CEM leukemia. In the assay on MOLT-4 leukemia, the growth was 6.51% (active).

Consider `C=C(C)[C@@H]1CC[C@]2(C(=O)N[C@H](CO)Cc3ccccc3)CC[C@]3(C)[C@H](CC[C@@H]4[C@@]5(C)CCCNC(C)(C)[C@@H]5CC[C@]43C)[C@@H]12`, for which the growth is -86.1% (active) in the assay with HT29 colon; -95.1% (active) in the assay on SNB-75 CNS; -88% (active) in the assay with SNB-19 CNS; -89.7% (active) with U251 CNS; -84.9% (active) with PC-3 prostate; -95.5% (active) in the assay with SK-MEL-5 melanoma. Moreover, the growth in the assay on UACC-62 melanoma is -85.6% (active); with LOX IMVI melanoma, -86.2% (active); in the assay on SK-MEL-2 melanoma, -92.5% (active); in the assay on EKVX NSCLC, -84.1% (active); in the assay on SN12C renal, -83.3% (active); in the assay with UO-31 renal, -92.6% (active). Moreover, the growth with TK-10 renal was -94.7% (active); in the assay with ACHN renal, -95.9% (active); with CAKI-1 renal, -93.5% (active); in the assay on A498 renal, -97.9% (active); in the assay with CCRF-CEM leukemia it was -46.7% (active); in the assay on MOLT-4 leukemia, -62.6% (active).
